The supplement of paper PMC6555819

Each sequence was assayed on VDR:RXRa (NR concentration 270 nM, RXRa partner concentration 90 nM) (assay: PBM binding z-score (relative to random genomic background probes); higher = stronger binding; sequences stand for … in GC…GCGATTGACAGCGTAGAATGAAGG).
Method: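 Protein-binding microarray (Agilent 4x180K custom design, double-stranded 60-nt probes: 5' GC cap, 34-nt variable region, 24-nt constant primer region; full probe sequence given). Purified or IVT nuclear receptor:RXRα heterodimers (3:1 NR:RXRα, mostly 270:90 nM) or homodimers were incubated for 1 h in PBS with 2% milk and no ligand, then detected with Alexa488 antibodies. Fluorescence from o1-orientation probes (~5 replicates averaged) was converted to z-scores against 500 random hg19 background probes. Variable regions are seed direct-repeat (DR0–DR5) sites, all their single-nucleotide variants and half-site ablations.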

Point of comparison: CCTCGGAGGACAGTAGGTCAGAGCTGTCCGCTTT, PBM binding z-score -0.11. Against it:
- AGTCAAAGTTCATCTAGGTAACGTAGGATATGCT — higher, 5.09
- TAGCCTAGATCATTGGGCCAGTATAGTACGCATC — lower, -0.685
- CCGACTGCGGCATAAGGTTACCATAAGCCAGCCC — higher, 0.0281
- TAGCCTAGGTCATGGGCCAGTATCCCACGCGAAC — higher, 1.76
- ATATGTTGGTTATCGGGTCATTCAGTTTGCGCAT — higher, 4.86
- CGTCCAGGGTCAGAGAGGTCAGTGAATGCCGAGT — higher, 7.46
- TGAATGAGGTTATAAGATCAGGGAACGTTGCAAA — higher, 0.749
- AGTCAAAGTTCATCTAGGTAACTTAAGATATGCT — higher, 4.95
- TGAATGAGGTTAAAAATCAGGGAACGTGGCGTCG — higher, 0.855
- AGAATGAGGCTACCAAAGATCAGGGAAACGCTTG — lower, -0.544
- AGAATGAGGTTACCAAAGATCAGCGAAACGCTTG — higher, 1.33
- CAAACTAAGTCACCGGAAGGTCAAAGTCCGCATG — higher, 3.59
- AAATGTAGGTTATCGGGTCATTCAGTTTGCGCAT — higher, 5.22
- CCTGCAAGGTCAATGGTCAGCTAAAGCAGCTCGC — higher, 3.76
- GGAACGAGGGCATTCGAGTTGATAGCGTGGCGAT — higher, 3.59
- TCTGCTAGGTCAGCTGGTCAGCTAACGAGCTGCC — higher, 0.12
- TCTTGTAGATCAATAGAGGTTGAGAAAGTGCGCT — higher, 0.789
- ACTTACGGGTCAACGAGGTTACAGCACGCGTATA — higher, 7.79
- TGAATGAGGTTAAAGATCAGGGCACGTGGCGTCG — higher, 2.19
- TCAGACAGGTGAAGGCAACTCAGGTACGCAGTCG — higher, 0.552
- CAAACTAGCTCAAAGGTCAAAGTCGAGCCAACCA — higher, 4.72
- TCATAGAGGTAAACAGGTGAAAGTCCGTAAGTTA — higher, 0.83
- CGAACTAGGTCAGAACAGGACAGAGAAGGATGAT — higher, 0.496
- TCTATTAGTTGATTAGGGCAACCGCAACAGCGGA — higher, 0.526
- GCGACTGGGGCATCAGCAAGTTACCATAACTTAA — lower, -0.37
- CCAGACAGGTAAAAGGTAACTCAGTCTGGTACGC — higher, 0.318
- GCTGCTAGGTCAACTTATGGTCAGCTAAAGCTCG — higher, 2.04
- CGTCCAAGGTCAATGCTAGGTCAGTGAGAGCATT — higher, 5.11
- TCTGCTAGGTCAGTTGGTCAGTTAACGAGCTGCC — higher, 0.0446
- CCTTACGGGGCACTGACAGGTTATAGCATTTGGA — lower, -0.341
- CTCGAAAGGTCGGTTGAGGTGAGAATACGGATAA — higher, 2.26
- GATACAGGGTCAGCTAGAGGCCCGAGTATGGAAA — higher, 2.11
- CCTAGTTGGTCAGGAGGTTACACACCGGATATGA — higher, 0.869
- TCATATAGGCAAACAGGTGAAAGTCCGTAAGTTA — higher, 0.719
- CCTACTGGGCCACGAAAGCTCATTGATTCAGTGA — lower, -0.828
- CCTCGGAGGACAGAAGGTCAGAACTGTCCGCTTT — higher, 0.995
- AGTCAAAGTTCAGGACGAGGTAACGTAAAGCACG — higher, 2.85
- TCTAGTAGATCAACAGGAGGTTAAGAAAGATCGA — higher, 0.713
- TTTCGGAGGACACGAAAGGTCAGAGCTCGACATC — higher, 3.54
